# Results from PubChem BioAssay (Tox21).
# Several values for one entry are separate records, joined by “and”; a condition that tells them apart may be missing. Equal entries are not always repeated. Results filed as inconclusive are left out. A call without a number means that no potency is given here. Activity calls are given as the source filed them. Unless noted, calls follow the shape of the dose curve; as a rule, active = well fitted curve in the direction sought with a large enough effect in the repeat runs; inconclusive = weak or mixed curves; inactive = no such curve, though single readings can be large; an effect the other way counts as inactive or inconclusive.
# Tests used:
# [1] = target: Cytochrome P450 2D6 (Homo sapiens) (UniProt P10635); assay: Cytochrome P450 Family 2 Subfamily D Member 6 (CYP2D6) small molecule antagonists: luciferase reporter qHTS assay (AID 1671196); also: nearly all actives have a fitted effect of over 50% in size; also: potency is read from the fitted curve at half-maximal effect
# Cytochrome P450 2D6 (Homo sapiens), sequence (P10635 whole entry, looked up): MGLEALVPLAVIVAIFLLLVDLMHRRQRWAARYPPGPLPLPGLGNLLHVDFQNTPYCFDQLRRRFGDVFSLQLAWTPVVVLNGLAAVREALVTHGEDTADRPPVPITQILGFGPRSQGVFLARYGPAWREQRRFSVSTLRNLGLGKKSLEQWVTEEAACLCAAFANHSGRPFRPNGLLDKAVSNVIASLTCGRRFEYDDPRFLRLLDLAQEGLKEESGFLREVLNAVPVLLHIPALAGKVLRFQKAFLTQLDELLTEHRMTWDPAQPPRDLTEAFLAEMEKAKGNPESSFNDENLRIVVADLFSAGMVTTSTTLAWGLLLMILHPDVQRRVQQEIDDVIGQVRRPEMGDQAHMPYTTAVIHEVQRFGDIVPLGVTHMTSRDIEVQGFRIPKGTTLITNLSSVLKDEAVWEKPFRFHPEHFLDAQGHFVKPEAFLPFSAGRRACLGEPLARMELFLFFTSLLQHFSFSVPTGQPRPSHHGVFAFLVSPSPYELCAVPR
# Outline: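 Luminogenic proluciferin substrate, CYP2D6 enzyme; 10 min RT preincubation with compound, NADPH regeneration system added, 1 h RT. Stop/detection reagent, 20 min RT, luminescence read (RLU). Signal proportional to CYP activity.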
# [2] = target: Cytochrome P450 1A2 (Homo sapiens) (UniProt P05177); assay: Cytochrome P450 Family 1 Subfamily A Member 2 (CYP1A2) small molecule antagonists: luciferase reporter qHTS assay (AID 1671199); also: nearly all actives have a fitted effect of over 50% in size; also: potency is read from the fitted curve at half-maximal effect
# Cytochrome P450 1A2 (Homo sapiens), sequence (P05177 whole entry, looked up): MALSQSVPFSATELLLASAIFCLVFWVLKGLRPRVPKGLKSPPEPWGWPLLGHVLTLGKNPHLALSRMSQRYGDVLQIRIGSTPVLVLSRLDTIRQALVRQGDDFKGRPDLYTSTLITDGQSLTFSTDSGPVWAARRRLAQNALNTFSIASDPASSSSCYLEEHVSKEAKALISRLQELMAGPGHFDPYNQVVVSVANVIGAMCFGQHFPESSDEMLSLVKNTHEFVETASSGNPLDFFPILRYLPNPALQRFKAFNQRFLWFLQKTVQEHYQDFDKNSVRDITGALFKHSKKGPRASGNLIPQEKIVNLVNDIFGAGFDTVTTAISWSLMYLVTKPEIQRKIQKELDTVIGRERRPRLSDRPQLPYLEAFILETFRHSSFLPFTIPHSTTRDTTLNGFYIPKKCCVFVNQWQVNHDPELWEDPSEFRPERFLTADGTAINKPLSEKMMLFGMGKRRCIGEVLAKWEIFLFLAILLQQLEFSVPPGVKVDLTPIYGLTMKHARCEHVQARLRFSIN
# Outline: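 Luminescence readout (relative luminescence units) after luciferin detection reagent, 20 min RT. Preceded by 1 h room-temperature CYP1A2 reaction with NADPH regeneration solution following 10 min compound preincubation with enzyme and proluciferin substrate. Furafylline positive control.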
# [3] = target: Voltage-gated inwardly rectifying potassium channel KCNH2 (Homo sapiens) (UniProt Q12809); assay: Human Ether-a-go-go-Related Gene (hERG) channel small molecule antagonists: fluorescence cell-based qHTS assay (AID 1671200); also: nearly all actives have a fitted effect of over 50% in size; also: potency is read from the fitted curve at half-maximal effect
# Voltage-gated inwardly rectifying potassium channel KCNH2 (Homo sapiens), sequence (Q12809 whole entry, looked up): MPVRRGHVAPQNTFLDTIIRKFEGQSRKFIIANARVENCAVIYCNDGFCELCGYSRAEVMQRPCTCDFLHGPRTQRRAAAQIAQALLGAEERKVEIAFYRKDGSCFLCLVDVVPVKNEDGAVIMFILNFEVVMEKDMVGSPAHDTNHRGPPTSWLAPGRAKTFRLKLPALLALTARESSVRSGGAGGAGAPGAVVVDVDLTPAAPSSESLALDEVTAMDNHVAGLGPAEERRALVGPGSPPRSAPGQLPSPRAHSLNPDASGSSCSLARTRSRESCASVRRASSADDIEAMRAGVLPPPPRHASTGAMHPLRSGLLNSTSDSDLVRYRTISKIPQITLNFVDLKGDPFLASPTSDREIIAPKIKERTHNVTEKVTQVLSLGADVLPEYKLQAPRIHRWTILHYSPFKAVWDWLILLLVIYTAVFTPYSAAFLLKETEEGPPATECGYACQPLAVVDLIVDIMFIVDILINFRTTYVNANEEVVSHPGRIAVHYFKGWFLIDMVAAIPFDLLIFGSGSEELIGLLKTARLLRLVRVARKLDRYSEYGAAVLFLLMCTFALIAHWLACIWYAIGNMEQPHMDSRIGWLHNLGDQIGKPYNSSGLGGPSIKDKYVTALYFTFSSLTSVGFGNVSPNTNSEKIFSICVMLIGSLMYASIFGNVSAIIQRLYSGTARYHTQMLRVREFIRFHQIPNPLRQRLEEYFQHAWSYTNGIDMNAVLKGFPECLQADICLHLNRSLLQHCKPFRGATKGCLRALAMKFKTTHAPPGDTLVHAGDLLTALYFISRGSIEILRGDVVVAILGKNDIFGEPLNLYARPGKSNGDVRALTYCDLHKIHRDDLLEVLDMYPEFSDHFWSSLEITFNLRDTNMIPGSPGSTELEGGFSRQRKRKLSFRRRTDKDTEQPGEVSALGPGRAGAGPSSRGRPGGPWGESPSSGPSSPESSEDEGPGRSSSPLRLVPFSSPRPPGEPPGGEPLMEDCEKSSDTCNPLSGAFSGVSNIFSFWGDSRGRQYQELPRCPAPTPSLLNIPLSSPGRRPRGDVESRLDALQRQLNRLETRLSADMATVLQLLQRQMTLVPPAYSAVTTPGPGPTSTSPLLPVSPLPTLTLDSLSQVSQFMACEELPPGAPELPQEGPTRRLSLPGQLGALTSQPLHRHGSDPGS
# Outline: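 Quantitative HTS in hERG-U2OS cells: thallium entry through the channel reports activity, read as continuous 480/540 nm fluorescence over 2 min after stimulus addition.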
# [4] = target: Cytochrome P450 3A4 (Homo sapiens) (UniProt P08684); assay: Cytochrome P450 Family 3 Subfamily A Member 4 (CYP3A4) small molecule antagonists: luciferase reporter qHTS assay (AID 1671201); also: nearly all actives have a fitted effect of over 50% in size; also: potency is read from the fitted curve at half-maximal effect
# Cytochrome P450 3A4 (Homo sapiens), sequence (P08684 whole entry, looked up): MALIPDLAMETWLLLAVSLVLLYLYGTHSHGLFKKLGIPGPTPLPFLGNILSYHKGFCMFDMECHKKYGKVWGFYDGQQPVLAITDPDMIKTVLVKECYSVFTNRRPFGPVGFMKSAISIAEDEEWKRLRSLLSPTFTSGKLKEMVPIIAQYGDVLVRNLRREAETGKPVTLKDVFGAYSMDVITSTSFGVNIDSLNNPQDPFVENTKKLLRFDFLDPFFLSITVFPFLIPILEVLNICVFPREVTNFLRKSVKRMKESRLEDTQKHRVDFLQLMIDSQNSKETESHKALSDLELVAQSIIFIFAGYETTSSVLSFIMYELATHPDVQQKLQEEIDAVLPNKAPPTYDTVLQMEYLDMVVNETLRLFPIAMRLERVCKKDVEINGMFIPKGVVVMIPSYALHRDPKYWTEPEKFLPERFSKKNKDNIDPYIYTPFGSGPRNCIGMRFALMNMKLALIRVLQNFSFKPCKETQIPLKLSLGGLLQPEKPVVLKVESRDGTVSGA
# Outline: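 Inhibition of CYP3A4 is measured as loss of light: the enzyme converts a proluciferin substrate to luciferin, detected luminescently. Reaction ran 1 h at room temperature with NADPH regeneration after a 10 min compound preincubation.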
# [5] = target: Acetylcholinesterase (Homo sapiens) (UniProt P22303); assay: Acetylcholinesterase (AChE) small molecule antagonists: fluorescence cell-based qHTS assay (AID 1347398; calls by dose curve; also: nearly all actives have a fitted effect of over 50% in size; also: potency is read from the fitted curve at half-maximal effect); settings: Potency: AChE activity
# Acetylcholinesterase (Homo sapiens), sequence (P22303 whole entry, looked up): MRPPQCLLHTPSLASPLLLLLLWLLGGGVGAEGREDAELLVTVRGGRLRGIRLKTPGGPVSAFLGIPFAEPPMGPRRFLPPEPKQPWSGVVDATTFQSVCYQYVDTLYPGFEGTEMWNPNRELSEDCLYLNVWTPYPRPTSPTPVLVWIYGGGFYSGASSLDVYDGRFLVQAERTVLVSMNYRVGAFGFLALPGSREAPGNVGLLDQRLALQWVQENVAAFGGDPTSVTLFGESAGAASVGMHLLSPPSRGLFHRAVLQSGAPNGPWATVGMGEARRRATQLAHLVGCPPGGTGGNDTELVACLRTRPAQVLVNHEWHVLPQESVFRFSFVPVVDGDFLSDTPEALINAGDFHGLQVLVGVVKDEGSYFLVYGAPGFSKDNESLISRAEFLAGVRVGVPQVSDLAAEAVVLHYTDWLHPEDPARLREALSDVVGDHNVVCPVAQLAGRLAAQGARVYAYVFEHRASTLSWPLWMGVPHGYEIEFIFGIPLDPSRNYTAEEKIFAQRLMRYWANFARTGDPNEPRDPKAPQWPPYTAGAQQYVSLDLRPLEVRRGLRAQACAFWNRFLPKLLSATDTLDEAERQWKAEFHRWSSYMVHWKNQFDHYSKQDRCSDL
# Outline: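 Cellular AChE inhibition: SH-SY5Y cells treated with test chemical for 30 min at 37 C, then acetylthiocholine hydrolysis followed over 40 min at room temperature via thiocholine-reactive Thiolite Green fluorescence (490/520 nm).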
# [6] = target: Acetylcholinesterase (Homo sapiens) (UniProt P22303); assay: Acetylcholinesterase (AChE) small molecule antagonists: enzyme-based qHTS assay with human liver microsomes (AID 1347399; calls by dose curve; also: nearly all actives have a fitted effect of over 60% in size); settings: Potency: qHTS inhibition
# Outline: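 Recombinant human AChE (50 mU/mL in the enzyme mix) and human liver microsomes (0.25 mg/mL final) were preincubated with compound and NADPH (0.25 mg/mL final) for 30 min at 37 C. Acetylthiocholine/DTNB was then added; thiocholine was read colorimetrically after 10 min at room temperature.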
# [7] = target: Cytochrome P450 2C19 (Homo sapiens) (UniProt P33261); assay: Cytochrome P450 Family 2 Subfamily C Member 19 (CYP2C19) small molecule antagonists: luciferase reporter qHTS assay (AID 1671197); also: nearly all actives have a fitted effect of over 65% in size; also: potency is read from the fitted curve at half-maximal effect
# Cytochrome P450 2C19 (Homo sapiens), sequence (P33261 whole entry, looked up): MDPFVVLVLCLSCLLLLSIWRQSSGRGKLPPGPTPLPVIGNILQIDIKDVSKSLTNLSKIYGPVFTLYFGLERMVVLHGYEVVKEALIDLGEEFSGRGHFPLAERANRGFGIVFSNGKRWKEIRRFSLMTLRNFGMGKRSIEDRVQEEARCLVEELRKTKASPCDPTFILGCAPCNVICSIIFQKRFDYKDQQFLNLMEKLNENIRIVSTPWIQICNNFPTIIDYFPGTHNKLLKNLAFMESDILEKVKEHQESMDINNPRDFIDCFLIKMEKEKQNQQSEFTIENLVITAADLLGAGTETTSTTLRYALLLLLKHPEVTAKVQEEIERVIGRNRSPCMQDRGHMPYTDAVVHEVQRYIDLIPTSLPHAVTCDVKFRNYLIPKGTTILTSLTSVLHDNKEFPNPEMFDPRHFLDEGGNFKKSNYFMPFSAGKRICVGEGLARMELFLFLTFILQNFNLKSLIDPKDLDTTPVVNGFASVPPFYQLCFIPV
# Outline: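 Light output is proportional to CYP2C19 activity: proluciferin substrate is converted to luciferin, then detected by a luciferin detection reagent that also stops the 1 h, 37C NADPH-driven reaction. Ketoconazole serves as positive control.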
# [8] = target: Cytochrome P450 2C9 (Homo sapiens) (UniProt P11712); assay: Cytochrome P450 Family 2 Subfamily C Member 9 (CYP2C9) small molecule antagonists: luciferase reporter qHTS assay (AID 1671198); also: nearly all actives have a fitted effect of over 50% in size; also: potency is read from the fitted curve at half-maximal effect
# Cytochrome P450 2C9 (Homo sapiens), sequence (P11712 whole entry, looked up): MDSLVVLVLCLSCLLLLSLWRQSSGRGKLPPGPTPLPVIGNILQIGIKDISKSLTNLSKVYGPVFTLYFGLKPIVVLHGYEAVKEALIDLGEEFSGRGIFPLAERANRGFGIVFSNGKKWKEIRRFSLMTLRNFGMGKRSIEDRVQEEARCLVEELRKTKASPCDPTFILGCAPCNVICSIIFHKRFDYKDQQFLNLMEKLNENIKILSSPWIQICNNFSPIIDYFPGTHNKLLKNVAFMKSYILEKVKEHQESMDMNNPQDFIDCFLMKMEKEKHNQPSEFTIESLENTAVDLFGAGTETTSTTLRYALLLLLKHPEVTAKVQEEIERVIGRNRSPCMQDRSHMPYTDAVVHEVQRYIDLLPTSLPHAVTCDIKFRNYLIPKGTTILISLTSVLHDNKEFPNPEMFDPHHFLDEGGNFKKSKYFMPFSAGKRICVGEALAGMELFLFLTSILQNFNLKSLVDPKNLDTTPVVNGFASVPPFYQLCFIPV
# Outline: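 CYP2C9 activity was measured with a P450-Glo proluciferin substrate. Enzyme–substrate mix was held with compound for 10 min at room temperature, then NADPH regeneration solution was added for 1 h at 37C. Luciferin product was read as luminescence.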
compound,measurement,setting,value
CN1CCc2cc3c(cc2C1O)OCO3 (stereo not given),Potency,[1],2.01 µM (active)
same,Potency,[2],40.2 µM (active)
same,Potency,[3],inactive
same,Potency,[4],inactive
O.O.O.O=C([O-])[C@H]([O-])[C@@H]([O-])C(=O)[O-].O=C([O-])[C@H]([O-])[C@@H]([O-])C(=O)[O-].[K+].[K+].[Sb+3].[Sb+3],Potency,[5],inactive
same,Potency,[3],inactive
O.O.O.O.O.O.O=S(=O)([O-])[O-].[Ni+2],Potency,[3],inactive
[Cl][Hg][c]1ccccc1,Potency,[6],inactive
same,Potency,[1],0.796 µM (active)
same,Potency,[7],5.03 µM (active)
same,Potency,[8],3.99 µM (active)
same,Potency,[2],28.3 µM (active)
same,Potency,[3],17.4 µM (active)
same,Potency,[4],8.94 µM (active)
Cc1cccc(Cc2cnc[nH]2)c1C,Potency,[6],inactive
same,Potency,[1],2.45 µM (active)
same,Potency,[7],2.19 µM (active)
same,Potency,[8],0.347 µM (active)
same,Potency,[2],0.911 µM (active)
same,Potency,[3],inactive
CC(Cc1ccc(O)cc1)NCC(O)c1cc(O)cc(O)c1 (stereo not given),Potency,[1],9.77 µM (active)
same,Potency,[7],inactive
same,Potency,[8],inactive
same,Potency,[2],inactive
same,Potency,[3],inactive
same,Potency,[4],inactive
O=C(N[C@@H]1N=C(c2ccccc2F)c2cccc3c2N(CC3)C1=O)c1cc2ccccc2[nH]1,Potency,[6],inactive
same,Potency,[1],inactive
same,Potency,[2],inactive
same,Potency,[3],12 µM (active)
same,Potency,[4],inactive
O.O.O.O.O.O.O.O=S(=O)([O-])[O-].[Co+2],Potency,[3],inactive
Clc1ccc(C(Cl)(Cl)Cl)cc1Cl,Potency,[6],inactive
same,Potency,[1],inactive
same,Potency,[8],inactive
same,Potency,[3],inactive
CC(=O)O.CC(=O)O.CC(=O)O.CC(=O)O.CC(=O)O.CC(=O)O.CC(=O)O.O.O.[Cr].[Cr].[Cr],Potency,[3],inactive
COP(=O)(OC)Oc1ccc([N+](=O)[O-])cc1,Potency,[1],25.2 µM (active)
same,Potency,[8],inactive
same,Potency,[2],inactive
same,Potency,[3],inactive
same,Potency,[4],inactive
O=[N+]([O-])c1cccc2cccc([N+](=O)[O-])c12,Potency,[6],inactive
same,Potency,[1],inactive
same,Potency,[8],inactive
same,Potency,[3],inactive
N#CSCc1ccccc1,Potency,[6],inactive
same,Potency,[1],45 µM (active)
same,Potency,[7],71.3 µM (active)
same,Potency,[2],80 µM (active)
same,Potency,[3],inactive
COP(=O)(OC)O/C(=C\Cl)c1cc(Cl)c(Cl)cc1Cl,Potency,[6],inactive
same,Potency,[1],79.6 µM (active)
same,Potency,[8],44.8 µM (active)
same,Potency,[2],1.42 µM (active)
same,Potency,[3],inactive
same,Potency,[4],inactive
C1=CCC=C1,Potency,[3],inactive
Cc1ccccc1OP(=O)(Oc1ccccc1C)Oc1ccccc1C,Potency,[5],inactive
same,Potency,[7],1.6 µM (active)
same,Potency,[4],inactive
CC(=O)[O-].CC(=O)[O-].O.O.[Zn+2],Potency,[3],inactive
CC(=O)[O-].CC(=O)[O-].[Co+2],Potency,[3],inactive
[Cl-].[Cl-].[Sn+2],Potency,[3],inactive
O=C1C(Cl)=C(Cl)C(=O)C(Cl)=C1Cl,Potency,[5],35.5 µM (active) and 63.3 µM (active)
same,Potency,[1],31.6 µM (active) and 25.2 µM (active)
same,Potency,[7],7.94 µM (active) and 11.2 µM (active)
same,Potency,[2],35.6 µM (active)
same,Potency,[3],34.7 µM (active)
same,Potency,[4],22.4 µM (active)
